# Laboratory results: PubChem BioAssay AID1159580 (chemical genetic matrix, 2015)
# “And” between values parts separate entries of the source, which are not always exact repeats. Identical values can stand only once. The whole screen tested about 5,500 compounds, of which about 2,000 (36%) were called active. Roughly 18% stayed inconclusive and do not appear here. This is one part of the list. Values without a mark were called inactive. Rule as the data show it: active = normalized growth mostly below about 0.91 (no sharp cut-off); inconclusive = no clear call, values can overlap the other calls; inactive = mostly above about 0.92.
# Test: chemical genetic growth profiling, strain panel (AID 1159580);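 also: tested at 20 µM; growth read once vehicle control cultures reached saturation at 30 °C; 1 = growth at the plate median or of vehicle wells; lower values mean less growth of the strain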
# Details: S. cerevisiae deletion strains, growth OD
structure (smiles),measurement,setting,value
NC(N)=N/N=C/c1c(Cl)cccc1Cl,normalized growth,"locus YAL021C, strain ccr4, hits give low values",0.887 (active)
same,normalized growth,"locus YAL026C, strain drs2, hits give low values",0.976
same,normalized growth,"locus YAL030W, strain snc1, hits give low values",0.981
same,normalized growth,"locus YBL061C, strain skt5, hits give low values",0.986
same,normalized growth,"locus YBR009C, strain hhf1, hits give low values",0.941
same,normalized growth,"locus YBR021W, strain FUR4, hits give low values",1.01
same,normalized growth,"locus YBR023C, strain chs3, hits give low values",0.968
same,normalized growth,"locus YBR171W, strain sec66, hits give low values",0.982
same,normalized growth,"locus YBR229C, strain ROT2, hits give low values",1.02
same,normalized growth,"locus YBR231C, strain swc5, hits give low values",0.984
same,normalized growth,"locus YBR279W, strain paf1, hits give low values",0.975
same,normalized growth,"locus YCL011C, strain gbp2, hits give low values",0.963
same,normalized growth,"locus YCL016C, strain dcc1, hits give low values",0.954
same,normalized growth,"locus YCL029C, strain bik1, hits give low values",1.01
same,normalized growth,"locus YCL069W, strain vba3, hits give low values",0.973
same,normalized growth,"locus YCR088W, strain abp1, hits give low values",0.973
same,normalized growth,"locus YDL005C, strain med2, hits give low values",0.972
same,normalized growth,"locus YDL035C, strain GPR1, hits give low values",1.02
same,normalized growth,"locus YDL040C, strain nat1, hits give low values",0.982
same,normalized growth,"locus YDL074C, strain BRE1, hits give low values",1.02
same,normalized growth,"locus YDL101C, strain DUN1, hits give low values",1.01
same,normalized growth,"locus YDL134C, strain PPH21, hits give low values",1.02
same,normalized growth,"locus YDL185W, strain tfp1, hits give low values",1.02
same,normalized growth,"locus YDL192W, strain arf1, hits give low values",1.03
same,normalized growth,"locus YDR001C, strain nth1, hits give low values",0.972
same,normalized growth,"locus YDR069C, strain doa4, hits give low values",0.968
same,normalized growth,"locus YDR101C, strain arx1, hits give low values",1.01
same,normalized growth,"locus YDR137W, strain rgp1, hits give low values",0.922
same,normalized growth,"locus YDR159W, strain sac3, hits give low values",0.919
same,normalized growth,"locus YDR162C, strain NBP2, hits give low values",1.02
same,normalized growth,"locus YDR195W, strain ref2",0.97
same,normalized growth,"locus YDR297W, strain sur2, hits give low values",0.978
same,normalized growth,"locus YDR318W, strain mcm21, hits give low values",1.01
same,normalized growth,"locus YDR334W, strain swr1, hits give low values",0.977
same,normalized growth,"locus YDR335W, strain msn5, hits give low values",0.976
same,normalized growth,"locus YDR388W, hits give low values",1.01
same,normalized growth,"locus YDR392W, strain spt3, hits give low values",0.916
same,normalized growth,"locus YDR502C, strain sam2, hits give low values",1.03
same,normalized growth,"locus YEL003W, strain gim4, hits give low values",0.963
same,normalized growth,"locus YEL037C, strain rad23, hits give low values",0.984
same,normalized growth,"locus YEL061C, strain CIN8 (second series), hits give low values",0.972
same,normalized growth,"locus YEL061C, strain CIN8, hits give low values",1.01
same,normalized growth,"locus YER015W, strain faa2, hits give low values",0.992
same,normalized growth,"locus YER016W, strain bim1, hits give low values",0.938
same,normalized growth,"locus YER110C, hits give low values",1.02
same,normalized growth,"locus YER111C, strain swi4, hits give low values",0.963
same,normalized growth,"locus YER155C, strain BEM2 (second series), hits give low values",0.989
same,normalized growth,"locus YER155C, strain BEM2, hits give low values",1
same,normalized growth,"locus YER167W, strain BCK2, hits give low values",1
same,normalized growth,"locus YFR010W, strain ubp6, hits give low values",0.988
same,normalized growth,"locus YGL078C, strain dbp3, hits give low values",1.03
same,normalized growth,"locus YGL086W, strain mad1, hits give low values",1.01
same,normalized growth,"locus YGL167C, strain pmr1, hits give low values",0.981
same,normalized growth,"locus YGL173C, strain kem1, hits give low values",0.977
same,normalized growth,"locus YGL227W, strain vid30, hits give low values",0.964
same,normalized growth,"locus YGL240W, strain doc1, hits give low values",0.986
same,normalized growth,"locus YGL248W, strain PDE1, hits give low values",1.01
same,normalized growth,"locus YGL253W, strain hxk2, hits give low values",0.96
same,normalized growth,"locus YGR135W, strain pre9, hits give low values",1.03
same,normalized growth,"locus YGR252W, strain gcn5, hits give low values",1.03
same,normalized growth,"locus YHR013C, strain ard1, hits give low values",0.889
same,normalized growth,"locus YHR027C, strain rpn1, hits give low values",0.967
same,normalized growth,"locus YHR030C, strain SLT2, hits give low values",1 and 0.981
same,normalized growth,"locus YHR079C, strain IRE1 (second series), hits give low values",1
same,normalized growth,"locus YHR079C, strain IRE1, hits give low values",0.987
same,normalized growth,"locus YHR094C, strain hxt1, hits give low values",1.01
same,normalized growth,"locus YHR129C, strain ARP1, hits give low values",1.01
same,normalized growth,"locus YHR142W, strain chs7, hits give low values",0.978
same,normalized growth,"locus YHR200W, strain rpn10, hits give low values",1.03
same,normalized growth,"locus YIL066C, strain RNR3, hits give low values",1.02
same,normalized growth,"locus YIL073C, strain SPO22, hits give low values",1.04
same,normalized growth,"locus YIL125W, strain kgd1, hits give low values",1.01
same,normalized growth,"locus YIR030C, strain dcg1, hits give low values",1.01
same,normalized growth,"locus YJL092W, strain hpr5, hits give low values",0.978
same,normalized growth,"locus YJL095W, strain BCK1 (second series), hits give low values",0.982
same,normalized growth,"locus YJL095W, strain BCK1, hits give low values",1 and 0.981
same,normalized growth,"locus YJL115W, strain asf1, hits give low values",0.964
same,normalized growth,"locus YJL129C, strain trk1, hits give low values",1.03
same,normalized growth,"locus YJL134W, strain LCB3, hits give low values",1
same,normalized growth,"locus YJL154C, strain vps35, hits give low values",0.969
same,normalized growth,"locus YJL164C, strain tpk1, hits give low values",0.931
same,normalized growth,"locus YJL166W, strain qcr8, hits give low values",0.996
same,normalized growth,"locus YJL168C, strain set2, hits give low values",1.01
same,normalized growth,"locus YJL187C, strain SWE1 (second series), hits give low values",1.02
same,normalized growth,"locus YJR043C, strain POL32, hits give low values",1.02
same,normalized growth,"locus YJR066W, strain TOR1, hits give low values",0.936
same,normalized growth,"locus YJR075W, strain HOC1, hits give low values",1.01
same,normalized growth,"locus YKL009W, strain mrt4, hits give low values",1.01
same,normalized growth,"locus YKL068W, hits give low values",1.01
same,normalized growth,"locus YKL085W, strain MDH1 (second series), hits give low values",1
same,normalized growth,"locus YKL085W, strain MDH1, hits give low values",1
same,normalized growth,"locus YKL160W, strain elf1, hits give low values",0.983
same,normalized growth,"locus YKL190W, strain CNB1, hits give low values",1.01
same,normalized growth,"locus YKR001C, strain vps1, hits give low values",1.05
same,normalized growth,"locus YKR026C, strain gcn3, hits give low values",0.991
same,normalized growth,"locus YKR091W, strain srl3, hits give low values",0.979
same,normalized growth,"locus YLL001W, strain dnm1, hits give low values",1.01
same,normalized growth,"locus YLL026W, hits give low values",0.977
same,normalized growth,"locus YLL041C, strain sdh2, hits give low values",0.981
same,normalized growth,"locus YLR027C, strain aat2, hits give low values",0.977
same,normalized growth,"locus YLR039C, strain RIC1, hits give low values",0.965
same,normalized growth,"locus YLR058C, strain SHM2, hits give low values",1.02
same,normalized growth,"locus YLR102C, strain apc9, hits give low values",1.01
same,normalized growth,"locus YLR113W, strain HOG1, hits give low values",1
same,normalized growth,"locus YLR221C, strain rsa3, hits give low values",0.968
same,normalized growth,"locus YLR258W, strain gsy2, hits give low values",0.973
same,normalized growth,"locus YLR262C, strain YPT6 (second series), hits give low values",0.978
same,normalized growth,"locus YLR262C, strain YPT6, hits give low values",1.02
same,normalized growth,"locus YLR268W, strain sec22, hits give low values",1
same,normalized growth,"locus YLR320W, strain mms22, hits give low values",0.949
same,normalized growth,"locus YLR330W, strain CHS5, hits give low values",1.01
same,normalized growth,"locus YLR342W, strain FKS1 (second series), hits give low values",1.02
same,normalized growth,"locus YLR342W, strain FKS1, hits give low values",0.977
same,normalized growth,"locus YLR357W, strain rsc2, hits give low values",0.972
same,normalized growth,"locus YLR370C, strain arc18, hits give low values",0.974
same,normalized growth,"locus YLR371W, strain rom2, hits give low values",1.02
same,normalized growth,"locus YLR384C, strain iki3, hits give low values",0.99
same,normalized growth,"locus YLR418C, strain cdc73, hits give low values",1.02
same,normalized growth,"locus YML016C, strain PPZ1, hits give low values",1.01
same,normalized growth,"locus YML032C, strain rad52, hits give low values",1.02
same,normalized growth,"locus YML120C, strain ndi1, hits give low values",0.977
same,normalized growth,"locus YML124C, strain tub3, hits give low values",1.01
same,normalized growth,"locus YMR058W, strain fet3, hits give low values",0.971
same,normalized growth,"locus YMR078C, strain ctf18, hits give low values",1.02
same,normalized growth,"locus YMR125W, strain sto1, hits give low values",0.931
same,normalized growth,"locus YMR129W, hits give low values",0.984
same,normalized growth,"locus YMR205C, strain PFK2, hits give low values",0.986
same,normalized growth,"locus YMR223W, strain ubp8, hits give low values",1.02
same,normalized growth,"locus YMR231W, strain pep5, hits give low values",0.987
same,normalized growth,"locus YMR263W, strain SAP30, hits give low values",1.01
same,normalized growth,"locus YMR307W, strain GAS1, hits give low values",0.988
same,normalized growth,"locus YNL067W, strain RPL9B, hits give low values",1.01
same,normalized growth,"locus YNL071W, strain lat1, hits give low values",0.982
same,normalized growth,"locus YNL128W, strain TEP1, hits give low values",1.02
same,normalized growth,"locus YNL153C, strain GIM3, hits give low values",1.01
same,normalized growth,"locus YNL183C, strain NPR1, hits give low values",0.952
same,normalized growth,"locus YNL209W, strain ssb2, hits give low values",0.968
same,normalized growth,"locus YNL233W, strain BNI4, hits give low values",1
same,normalized growth,"locus YNL248C, strain rpa49, hits give low values",0.884 (active)
same,normalized growth,"locus YNL250W, strain rad50, hits give low values",1.04
same,normalized growth,"locus YNL271C, strain bni1, hits give low values",1.02
same,normalized growth,"locus YNL298W, strain CLA4, hits give low values",1.05
same,normalized growth,"locus YNL307C, strain MCK1, hits give low values",1.02
same,normalized growth,"locus YNL322C, strain KRE1 (second series), hits give low values",0.956
same,normalized growth,"locus YNL322C, strain KRE1, hits give low values",1
same,normalized growth,"locus YNR049C, strain mso1, hits give low values",0.966
same,normalized growth,"locus YNR052C, strain pop2, hits give low values",1.01
same,normalized growth,"locus YOL012C, strain htz1",0.878
same,normalized growth,"locus YOL147C, strain pex11, hits give low values",1.02
same,normalized growth,"locus YOR001W, strain rrp6, hits give low values",0.957
same,normalized growth,"locus YOR061W, strain CKA2, hits give low values",1.01
same,normalized growth,"locus YOR069W, strain VPS5, hits give low values",1.01
same,normalized growth,"locus YOR070C, strain gyp1, hits give low values",0.977
same,normalized growth,"locus YOR080W, strain dia2, hits give low values",0.98
same,normalized growth,"locus YOR083W, strain WHI5, hits give low values",0.952
same,normalized growth,"locus YOR106W, strain vam3, hits give low values",0.993
same,normalized growth,"locus YOR136W, strain idh2, hits give low values",1.02
same,normalized growth,"locus YOR144C, strain elg1, hits give low values",1.02
same,normalized growth,"locus YOR184W, strain ser1, hits give low values",1.02
same,normalized growth,"locus YOR231W, strain MKK1, hits give low values",0.987
same,normalized growth,"locus YOR265W, strain rbl2, hits give low values",0.985
same,normalized growth,"locus YOR270C, strain vph1, hits give low values",0.922
same,normalized growth,"locus YOR290C, strain snf2, hits give low values",0.918
same,normalized growth,"locus YOR316C, strain cot1, hits give low values",1.01
same,normalized growth,"locus YPL051W, strain arl3, hits give low values",0.981
same,normalized growth,"locus YPL078C, strain atp4, hits give low values",0.974
same,normalized growth,"locus YPL106C, strain sse1, hits give low values",0.921
same,normalized growth,"locus YPL240C, strain hsp82, hits give low values",0.977
same,normalized growth,"locus YPL241C, strain CIN2, hits give low values",1.02
same,normalized growth,"locus YPL256C, strain CLN2, hits give low values",0.987
same,normalized growth,"locus YPR119W, strain clb2, hits give low values",1.02
same,normalized growth,"locus YPR141C, strain kar3, hits give low values",1.02
same,normalized growth,"locus YPR163C, strain tif3, hits give low values",1.02
same,normalized growth,"locus YPR167C, strain met16, hits give low values",1.01
same,normalized growth,"strain wtn01, hits give low values",1.01
